Source: ChEMBL document CHEMBL3433997, “St. Jude Leishmania screening dataset” (2016)

molecular target: Solute carrier family 2, facilitated glucose transporter member 1 (Homo sapiens) (UniProt P11166); experiment: ST_JUDE_LEISH: Cytotoxicity at 2uM final concentration against transgenic Leishmania Mexicana promastigotes LmGLUT1 that are glucose transport deficient and complemented with the human glucose transporter GLUT1. Activity is measured by DNA content using SYBR green in vitro; type: functional
Sequence (P11166 whole entry): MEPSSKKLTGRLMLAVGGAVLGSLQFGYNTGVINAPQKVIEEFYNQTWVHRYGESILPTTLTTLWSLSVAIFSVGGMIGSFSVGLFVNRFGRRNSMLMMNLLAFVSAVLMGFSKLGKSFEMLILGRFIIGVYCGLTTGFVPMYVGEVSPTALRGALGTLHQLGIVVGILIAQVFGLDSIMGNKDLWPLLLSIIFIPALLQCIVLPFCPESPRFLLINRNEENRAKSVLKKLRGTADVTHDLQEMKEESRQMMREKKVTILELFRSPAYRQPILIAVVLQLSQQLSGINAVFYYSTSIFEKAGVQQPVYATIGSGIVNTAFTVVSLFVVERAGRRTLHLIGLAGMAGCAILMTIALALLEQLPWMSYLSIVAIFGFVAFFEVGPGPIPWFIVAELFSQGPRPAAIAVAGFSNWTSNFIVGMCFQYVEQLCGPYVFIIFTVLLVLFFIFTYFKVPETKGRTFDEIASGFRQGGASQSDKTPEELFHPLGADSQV

Going from `COC(=O)c1ccc(NC(=O)c2ccc(CCN3CCC(c4nc(COCC(F)(F)F)c(-c5ccc(F)cc5)o4)CC3)cc2)cc1` to `N#Cc1ccc(C(=O)Nc2ccc(Cl)c(N3CCN(CCc4ccccc4)CC3)c2)cc1`, the inhibition rises from 3.21% to 8.77%.

Going from `CC(C)Oc1ccc2ccccc2c1CNCCCCCCNCc1c(OC(C)C)ccc2ccccc12` to `COc1ccc(CCn2c(=N)c(C(=O)NCc3ccccc3)cc3c(=O)n4cccc(C)c4nc32)cc1`, the inhibition falls from 31.1% to 12.7%.

Going from `COc1ccccc1C1CCN(C2CCC(NC(=O)/C=C/c3cc(F)c(F)cc3F)CC2)CC1` (stereo unspecified) to `COc1ccccc1C1CCN(C2CCC(NC(=O)/C=C/c3cc(F)cc(C(F)(F)F)c3)CC2)CC1` (stereo unspecified), the inhibition falls from 2.17% to -0.82%.

First: CCCN(CCC)CCCN(CCCN(CCC)CCC)c1cc(C)nc(Nc2ccc(Cl)cc2)n1
Second: CCCCN(C(=O)c1ccccc1Cl)c1nnc(-c2ccccc2C)s1
The inhibition of the first is higher: 3.33% for the first, -1.28% for the second.

First: CN1CCC(NC(=O)c2cccc(Nc3cc(Nc4cccc(Br)c4)ncn3)c2)CC1
Second: O=C(NC1CCC(CCN2Cc3ccc(Br)cc3C2)CC1)c1cccc(-c2cccnc2)c1 (stereo unspecified)
The inhibition of the first is higher: 4.2% for the first, 3.16% for the second.

First: Cc1c(Cc2ccccc2Br)cnc2nc(N)nc(N)c12
Second: COc1ccc(C2C(C(=O)Nc3ccc(C)cc3Br)c3ccccc3C(=O)N2C)cc1 (stereo unspecified)
The inhibition of the first is higher: 9.6% for the first, 3.32% for the second.

Compared with `Cc1cccc(-c2ccc(CNC3CCN(CC4Cn5c(=O)ccc6ccc(F)c4c65)CC3)cn2)c1` (stereo unspecified), `O=C(Nc1ccc(F)cc1)NC1CCN(c2ccnc3cc(Cl)ccc23)C1` (stereo unspecified) is lower in inhibition: 6.75% for the first, -0.37% for the second.

Compared with `Oc1ccc2[nH]c(-c3cccs3)nc2c1CN1CCC(O)(c2ccccc2)CC1`, `O=C(COC(=O)c1cccc(S(=O)(=O)N2CCc3ccccc32)c1)NNC(=O)c1cccs1` is lower in inhibition: 10.6% for the first, 4.4% for the second.

Going from `O=S(=O)(c1cc(Cl)sc1Cl)N(CCC(O)(C(F)(F)F)C(F)(F)F)Cc1cccc(O)c1` to `CCN(CC)CCN(Cc1ccc(-c2ccc(C(F)(F)F)cc2)cc1)C(=O)Cn1c(SCc2ccc(F)c(F)c2F)nc(=O)c2c1CCC2`, the inhibition rises from 0.79% to 2.57%.

Compared with `CCC(Cc1ccccc1)c1cc(O)c(Cc2ccc(-c3ccccc3)cc2)c(=O)o1` (stereo unspecified), `Cc1noc(C)c1-c1cccc(CNCc2ccc(-c3cccc(-c4nc5cccc(C)c5[nH]4)c3)cc2)c1` is lower in inhibition: 2.42% for the first, 0.9% for the second.

Compared with `CC(=O)Nc1cccc(C(=O)Nc2cccc(-c3ccc(-c4nc5cccc(C)c5[nH]4)cc3)c2)c1`, `CC(C)NCc1cccc(-c2ccc(NC(=O)c3ccc(C#N)cc3)cc2)c1` is higher in inhibition: 0.33% for the first, 14.9% for the second.

Going from `CC(=O)NCCCCC1NC2(C(=O)N(Cc3ccc(C(C)(C)C)cc3)c3ccccc32)C2C(=O)N(C3CCCCC3)C(=O)C12` (stereo unspecified) to `O=C(Nc1ccc2c(c1)CCC2)c1ccc(N2CCN(c3ccncc3)CC2)cn1`, the inhibition rises from -1.24% to 11.7%.

First: c1ccc(-c2nc(Nc3nc4ccccc4[nH]3)[nH]c2-c2ccccc2)cc1
Second: COc1ccc(OC)c(NC(=O)CSc2nc(-c3ccccc3Cl)ns2)c1
The inhibition of the first is higher: 10.8% for the first, 0.9% for the second.

molecular target: Hexose transporter 1 (Plasmodium falciparum) (UniProt O97467); experiment: ST_JUDE_LEISH: Cytotoxicity at 2uM final concentration against transgenic Leishmania Mexicana promastigotes LmPfHT that are glucose transport deficient and complemented with the Plasmodium falciparum hexose transporter. Activity is measured by DNA content using SYBR green in vitro; type: functional

Going from `COC(=O)Nc1ccc(-c2ccc(C(=O)NC3CCN(C[C@H](O)c4ccnc5ccc(OC)cc45)CC3)cc2)c(C)c1` to `COCCOc1cc(C)c(C2CCN(CCCCNC(=O)c3ccc(NC(=O)c4ccc(Cl)cc4)cc3)CC2)cc1C`, the inhibition rises from 0.01% to 7.14%.

First: Nc1nc(N)c2cc(NS(=O)(=O)c3ccc(-c4ccccc4)cc3)ccc2n1
Second: Nc1nc(N)c2c(ccc3c2ccn3Cc2cccc3ccccc23)n1
The inhibition of the first is lower: 3.47% for the first, 96% for the second.

Compared with `O=C(Nc1cccc(-c2nn3ccccc3c2-c2ccnc(Nc3ccc(-c4cc[nH]n4)cc3)n2)c1)c1c(F)cccc1F`, `CC(=O)Nc1cccc(C(=O)Nc2cccc(-c3ccc(-c4nc5cccc(C)c5[nH]4)cc3)c2)c1` is lower in inhibition: 10.3% for the first, 1.27% for the second.

Going from `CN(CCCN(C)c1cc(NC(=O)c2ccc(F)cc2)ccn1)Cc1cccc(F)c1` to `CC(C)NCc1cccc(-c2ccc(NC(=O)c3ccc(C#N)cc3)cc2)c1`, the inhibition rises from 5.98% to 12.1%.

Going from `O=C(Nc1cccc(F)c1)N1CCC(NS(=O)(=O)c2ccc(Br)cc2)CC1` to `CN1CCC(NC(=O)c2cccc(Nc3cc(Nc4cccc(Br)c4)ncn3)c2)CC1`, the inhibition falls from 4% to 3.45%.

Going from `COc1ccc(-c2cc(C(=O)N[C@@H](CC3CCCCC3)C(=O)NC3CCCc4ccccc43)ccc2O)cc1` (stereo partly specified) to `CCCCNC(=O)[C@H](CC1CCCCC1)NC(=O)c1ccc(O)c(-c2cccc(C(F)(F)F)c2)c1`, the inhibition rises from -0.02% to 3.75%.

Compared with `CC1CN(Cc2cccc(F)c2)CCN1c1ccc(NC(=O)c2cccs2)cc1` (stereo unspecified), `N#Cc1ccc(C(=O)Nc2ccc(Cl)c(N3CCN(CCc4ccccc4)CC3)c2)cc1` is higher in inhibition: -1.57% for the first, 7.95% for the second.

Going from `CCCC(C)NC(=O)c1cnn(-c2ccc(C(C)(C)C)cc2)c1OCc1ccc(Br)cc1` (stereo unspecified) to `Cc1ccc(CNC(=O)[C@H](CC(C)C)Nc2cc(C)nc(NCc3ccccc3C)n2)cc1`, the inhibition falls from 6.02% to 4.62%.

Going from `FC(F)(F)c1ccc2[nH]c(-c3ccc(-c4ccc(CNCc5ccccc5)cc4)cc3)nc2c1` to `Cc1noc(C)c1-c1cccc(CNCc2ccc(-c3cccc(-c4nc5cccc(C)c5[nH]4)c3)cc2)c1`, the inhibition falls from 6.65% to -2.28%.

Going from `CNC(=O)NC1=NC(C)(C)N(OCCCOc2cc(Cl)c(Cl)cc2Cl)C(N)=N1` to `COc1ccc(OC)c(NC(=O)CSc2nc(-c3ccccc3Cl)ns2)c1`, the inhibition falls from 11.8% to 0.98%.

First: COC(=O)c1ccc(NC(=O)c2ccc(CCN3CCC(c4nc(COCC(F)(F)F)c(-c5ccc(F)cc5)o4)CC3)cc2)cc1
Second: CCN(CC)CCN(Cc1ccc(-c2ccc(C(F)(F)F)cc2)cc1)C(=O)Cn1c(SCc2ccc(F)c(F)c2F)nc(=O)c2c1CCC2
The inhibition of the first is lower: 3.11% for the first, 4.02% for the second.

Compared with `CC(C)Oc1ccc2ccccc2c1CNCCCCCCNCc1c(OC(C)C)ccc2ccccc12`, `COc1ccc(CCn2c(=N)c(C(=O)NCc3ccccc3)cc3c(=O)n4cccc(C)c4nc32)cc1` is higher in inhibition: -0.9% for the first, 13.6% for the second.

Going from `COc1ccccc1C1CCN(C2CCC(NC(=O)/C=C/c3cc(F)c(F)cc3F)CC2)CC1` (stereo unspecified) to `COc1ccccc1C1CCN(C2CCC(NC(=O)/C=C/c3cc(F)cc(C(F)(F)F)c3)CC2)CC1` (stereo unspecified), the inhibition falls from 2.98% to 0.7%.

Compared with `CCCN(CCC)CCCN(CCCN(CCC)CCC)c1cc(C)nc(Nc2ccc(Cl)cc2)n1`, `CCCCN(C(=O)c1ccccc1Cl)c1nnc(-c2ccccc2C)s1` is lower in inhibition: 1.71% for the first, 0.39% for the second.

First: Cc1c(Cc2ccccc2Br)cnc2nc(N)nc(N)c12
Second: COc1ccc(C2C(C(=O)Nc3ccc(C)cc3Br)c3ccccc3C(=O)N2C)cc1 (stereo unspecified)
The inhibition of the first is higher: 30.2% for the first, 2.08% for the second.

Going from `Cc1cccc(-c2ccc(CNC3CCN(CC4Cn5c(=O)ccc6ccc(F)c4c65)CC3)cn2)c1` (stereo unspecified) to `O=C(NC1CCC(CCN2Cc3ccc(Br)cc3C2)CC1)c1cccc(-c2cccnc2)c1` (stereo unspecified), the inhibition falls from 7.42% to 4.93%.

First: Oc1ccc2[nH]c(-c3cccs3)nc2c1CN1CCC(O)(c2ccccc2)CC1
Second: O=C(COC(=O)c1cccc(S(=O)(=O)N2CCc3ccccc32)c1)NNC(=O)c1cccs1
The inhibition of the first is higher: 5.23% for the first, 4.13% for the second.

Compared with `O=S(=O)(c1cc(Cl)sc1Cl)N(CCC(O)(C(F)(F)F)C(F)(F)F)Cc1cccc(O)c1`, `CCC(Cc1ccccc1)c1cc(O)c(Cc2ccc(-c3ccccc3)cc2)c(=O)o1` (stereo unspecified) is higher in inhibition: 0.45% for the first, 2.07% for the second.

Going from `O=C(Nc1ccc(F)cc1)NC1CCN(c2ccnc3cc(Cl)ccc23)C1` (stereo unspecified) to `O=C(Nc1ccc2c(c1)CCC2)c1ccc(N2CCN(c3ccncc3)CC2)cn1`, the inhibition rises from -1.17% to 12.8%.

First: CC(=O)NCCCCC1NC2(C(=O)N(Cc3ccc(C(C)(C)C)cc3)c3ccccc32)C2C(=O)N(C3CCCCC3)C(=O)C12 (stereo unspecified)
Second: c1ccc(-c2nc(Nc3nc4ccccc4[nH]3)[nH]c2-c2ccccc2)cc1
The inhibition of the first is lower: -3.01% for the first, 6.74% for the second.
